This is a sample that favours compounds with a hit; in the whole collection about 6.9% have one here.
ASM inhibitor = blocks human secretory acid sphingomyelinase | placental ASM, HMU-PC fluorogenic substrate, 60 min | Potency, µM (top dose mostly 57.5 µM), for inactives: top-dose activity change, negative = inhibition, most hits filed as inhibitors | 340,000 tested, 0.006% active | AID 504937; note: potency is the fitted concentration of half-maximal effect
Target sequence (P17405 47-631 limits assumed): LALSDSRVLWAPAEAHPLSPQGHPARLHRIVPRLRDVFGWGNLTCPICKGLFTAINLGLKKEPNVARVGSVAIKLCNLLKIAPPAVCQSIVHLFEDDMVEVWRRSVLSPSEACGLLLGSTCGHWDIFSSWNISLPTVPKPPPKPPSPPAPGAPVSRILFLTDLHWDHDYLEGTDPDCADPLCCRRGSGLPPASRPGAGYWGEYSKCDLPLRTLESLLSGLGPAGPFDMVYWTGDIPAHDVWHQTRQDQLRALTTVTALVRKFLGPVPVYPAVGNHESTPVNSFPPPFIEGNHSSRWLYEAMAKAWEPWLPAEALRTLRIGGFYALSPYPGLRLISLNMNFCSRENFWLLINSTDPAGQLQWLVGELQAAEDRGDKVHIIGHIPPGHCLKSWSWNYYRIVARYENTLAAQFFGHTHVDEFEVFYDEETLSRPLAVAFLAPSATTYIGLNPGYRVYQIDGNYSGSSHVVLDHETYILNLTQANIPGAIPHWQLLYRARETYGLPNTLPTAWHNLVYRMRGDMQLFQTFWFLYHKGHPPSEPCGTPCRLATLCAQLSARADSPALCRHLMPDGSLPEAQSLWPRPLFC
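Steps: dispense placental human ASM, pin compound, wait 10 min at room temperature, add HMU-PC0 substrate at 9 uM final, incubate 60 min at 37 °C, add stop solution raising pH to 10, read fluorescence.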
MCF10A rerep = DNA re-replication induction in MCF 10a cells. MCF 10A DNA re-replication, Hoechst nuclear intensity, 48 h. AID 624296. Potency, µM (titrated, usually from 46.1 µM), inactives show at the top dose activity, positive = re-replication, usual class: activators. 350,000 tested, 2.9% active; note: potency is the fitted concentration of half-maximal effect; % of control where 0% means no effect; nearly all actives have a fitted effect of over 50% in size
SW480 rerep = inducers of DNA re-replication in SW480 colon cancer cells. AID 624297. SW480 DNA re-replication, Hoechst DNA content imaging, 48 h. Potency, µM (series often up to 46.1 µM), for the others: at the top dose re-replication activation, most hits filed as activators. 340,000 tested, 1.8% active; note: potency is the fitted concentration of half-maximal effect; % of control where 0% means no effect; nearly all actives have a fitted effect of over 55% in size
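250 cells/well; 23 nL cpd via pin tool; 48 hr, 37 C, 5% CO2; Hoechst 40 min; imager read of total nuclear intensity, ex 405/em 500-530 nm.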
Giardia killer = Giardia lamblia killing; Giardia lamblia trophozoite viability; activity change, % at 7.66 µM, hits read low; 340,000 tested, 0.15% active; in the data active = activity change below about -80%; inconclusive = between about -30% and that limit;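 note: parasites exposed to compound for two days anaerobically before the ATP read; % is set by controls: 0 for no effect and ±100 for the full control effect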
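Giardia lamblia trophozoites (100 cells/well) were incubated with compounds for 48 h at 37 deg C under anaerobic conditions. Viability was read as ATP content by one-step luminescence after 15-30 min at room temperature.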
KB-3-1 tox = kills parental KB-3-1 adenocarcinoma cells | KB-3-1 viability, CellTiter-Glo ATP luminescence, 72 h | Potency, µM (doses to about 46.1 µM), most hits filed as cytotoxic | 400,000 tested, 1.4% active | AID 1347075; note: potency is the fitted concentration of half-maximal effect; % is set by controls: 0 for no effect and ±100 for the full control effect; nearly all actives have a fitted effect of over 60% in size
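Screening of KB-3-1 cells (DMEM, 10% FBS, phenol-red free) ran from lowest to highest compound concentration; after 72 h at 37 °C viability was read luminescently and curves fitted.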
KB-V1 cytotox = kills drug-selected multidrug resistant KB-V1 cells | KB-V1 MDR cells viability, CellTiter-Glo, 72 h | AID 1347076 | 400,000 tested, 3.4% active | Potency, µM (series often up to 46.1 µM), actives largely listed as cytotoxic; note: potency is the fitted concentration of half-maximal effect; % is set by controls: 0 for no effect and ±100 for the full control effect; nearly all actives have a fitted effect of over 60% in size
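KB-V1 MDR subline cells in DMEM (phenol-red free, 10% FBS) exposed to compounds in qHTS concentration series for 72 h at 37 degrees C. Viability read by CellTiter-Glo luminescence; concentration-effect curves fitted after normalization and correction.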
Numbers without * were called inactive; i = inactive; ? = inconclusive; . = no result shown. Unless noted, calls come from the whole dose curve; as a rule, active = well fitted curve in the direction sought with a large enough effect; inconclusive = small, poorly fitted or top-dose-only effect, or another doubt; inactive = no such curve, though single readings can be large; an effect the other way counts as inactive or inconclusive.

SMILES	ASM inhibitor	MCF10A rerep	SW480 rerep	Giardia killer	KB-3-1 tox	KB-V1 cytotox
COc1cccc(N2CCN(C(=O)c3ccc(CS(=O)c4ccc(Cl)cc4)o3)CC2)c1 (centres undefined)	5%	?	?	-18	8.2µM*	?
COc1ccc(-c2ccc3ncnc(NCc4cccs4)c3c2)cc1	.	.	.	.	?	i
Cc1nnn(C23CC4CC(CC(CC(=O)Nc5ccc(C)c(Cl)c5)(C4)C2)C3)n1	-2%	15%	-1%	15	i	7.3µM*
Cc1ccc2c(CC(=O)NCc3ccco3)coc2c1C	-1%	12µM*	?	-11	7.3µM*	5.8µM*
O=C(c1ccc(S(=O)(=O)N2CCOCC2)cc1)N1CCN(c2ccccn2)CC1	1%	1.5µM*	-39%	18	i	i
O=C(NC1CCCCC1)[C@@H]1CC=C[C@@H]2CCN(Cc3ccc(Cl)c(Cl)c3)C(=O)[C@@H]21	.	.	.	.	i	i
COc1cccc(C(C(=O)NCc2ccccc2)N2CCN(c3cccc(C)c3C)CC2)c1OC (centres undefined)	.	.	.	.	?	16µM*
CCCOc1cccc(C2c3c(oc4cc(C)c(C)cc4c3=O)C(=O)N2CCCN2CCOCC2)c1 (centres undefined)	.	.	.	.	?	i
COc1ccc(NC(=O)CN(C)C(=O)Cc2n[nH]c(=O)c3ccccc23)cc1	5%	14%	23µM*	-7	i	i
CCCCCOc1ccc(CSC(=N)N)cc1[N+](=O)[O-]	-8%	?	?	-1	?	18µM*
Cc1cccc(C(=O)N/N=C2/SCC(=O)N2Cc2ccccc2)c1	3%	0%	2%	2	i	?
COc1ccc(S(=O)(=O)N2CCC(C(=O)Nc3ccc4c(c3)OCCO4)CC2)cc1OC	6%	2%	9%	20	i	18µM*
COc1ccc(OC)c(C(=O)/C=C/c2cccnc2)c1	2%	12µM*	21µM*	16	?	?
CCc1nc2sc3c(N4CCCCC4)ncnc3c2c2c1CCCC2	.	.	.	.	i	i
Cc1ccc(-c2c(C)n3c4c(=O)n(C)c(=O)n(C)c4nc3n2-c2cccc(O)c2)cc1	.	.	.	.	?	18µM*
COc1cc(-c2noc(C)c2-c2ccc(N(C)C)nc2)cc(OC)c1OC	1%	?	0.29µM*	9	0.0065µM*	0.21µM*
Cc1ccc(NC(=O)c2cc([N+](=O)[O-])ccc2NCc2cccnc2)cc1Cl	-24%	6%	11%	-23	i	i
Cc1ccc(-n2nc3ccc(NC(=O)c4cccc([N+](=O)[O-])c4C)cc3n2)cc1	-8%	13µM*	?	-1	i	?
CCn1nc(NS(=O)(=O)c2ccccc2[N+](=O)[O-])c2cc3cccc(C)c3nc21	-22%	8%	-10%	-4	i	i
Cc1ccc(S(=O)(=O)N2CCN(c3nc(-c4ccc(CN5CCOCC5)s4)nc4ccccc34)CC2)cc1	.	.	.	-7	i	?
O=C(Nc1ccc(-c2csc(Nc3cccc(C(F)(F)F)c3)n2)cc1)c1ccccc1	-11%	18µM*	?	-6	?	i
COc1ccc(NC(=O)CC2C(=O)N(c3cccc(OC)c3)C(=O)N2C2CCCCC2)cc1 (centres undefined)	-3%	3%	-3%	-16	i	16µM*
COc1ccc(C(=O)OCC(=O)N2CCN(C(=O)c3ccco3)CC2)cc1OC	2%	-9%	-15%	-2	i	?
CCCCCCCCCS(=O)(=O)N/N=C/c1cccc([N+](=O)[O-])c1	?	15µM*	0%	2	i	i
O=CNCc1nc2ccccc2n1CCc1ccccc1	4%	?	2.9µM*	-11	i	?
SMILES	ASM inhibitor	MCF10A rerep	SW480 rerep	Giardia killer	KB-3-1 tox	KB-V1 cytotox
COc1ccc(/C=C/C(=O)Nc2cc(C(F)(F)F)ccc2Cl)cc1OC	0%	1%	-5%	-9	i	21µM*
COc1cc(-c2nc3ccc(C)cn3c2NCc2ccccc2)ccc1-c1cccc(Cl)c1	378%	?	?	22	i	i
CCC(=O)Nc1ccc(/C=C(\C(C)=O)C(=O)c2ccccc2)cc1	-6%	?	5%	3	?	i
COC(=O)[C@@]12C[C@@H](CC(=O)NCc3ccccc3)C(=O)N(Cc3ccco3)C1=CCC(C)(C)C2	.	.	.	.	i	?
Cc1ccc(-n2c(SCC(=O)NCc3ccco3)nnc2-c2cccnc2)c(C)c1	2%	8%	20%	15	i	21µM*
Clc1nc(NCCc2ccccc2)c2cn[nH]c2n1	0%	?	6%	13	i	1.2µM*
Cn1c(NCCO)nc2c1c(=O)n(Cc1ccccc1Cl)c(=O)n2C	.	.	.	.	i	i
O=Nc1c(O)[nH]c2ccc(Cl)c(Cl)c12	-6%	18%	1%	12	0.41µM*	?
Cc1ccc(C)c(S(=O)(=O)N(C)c2ccc(OC(=O)CN3C(=O)NC4(CCCC4)C3=O)cc2)c1	-3%	-11%	-6%	1	i	i
Cc1nc(Sc2nnnn2C2CC2)c2c(-c3ccccc3)csc2n1	.	.	.	.	?	i
CCN(CC)CCNC(=O)Cn1nc(Cc2ccncc2)c2ccccc2c1=O	1%	-3%	-22%	7	i	?
Cc1ccc(NC(=O)c2cccc(C(=O)OC(C)C)n2)c(Br)c1	0%	13%	-13%	3	i	i
CCOC(=O)c1cc(-c2ccc(Cl)cc2)nc2c1c(C)nn2CCC#N	15%	?	-2%	0	i	i
COc1ccc(S(=O)(=O)C(C#N)c2nc3ccccc3nc2N2CCCC(C)C2)cc1 (centres undefined)	50%	12µM*	2%	12	i	i
CCN(c1ccccc1)S(=O)(=O)c1ccc(NC(=O)c2cc(=O)c3cc(C)c(C)cc3o2)cc1	.	.	.	.	i	i
Cc1ccc(OCC(=O)N/N=C/c2ccc([N+](=O)[O-])o2)cc1	-2%	-5%	-6%	-101*	i	?
CN(C)C(=O)COc1ccc2ccc(=O)oc2c1	0%	1%	-2%	-10	i	i
CCOC(=O)c1c(C)[nH]c(C(=O)OCC(=O)Nc2sccc2C(N)=O)c1C	-1%	21µM*	?	-5	i	?
N#Cc1ccc(CSc2nnc(Cc3cccs3)n2Cc2ccco2)cc1	1%	-13%	-2%	-15	i	?
COc1cc(NS(C)(=O)=O)ccc1Nc1c2ccccc2nc2ccccc12	342%	?	0.15µM*	-13	?	18µM*
Cc1cccc(CNC(=O)c2sc(=O)n(Cc3ccc(S(C)(=O)=O)cc3)c2C)c1	.	.	.	.	?	15µM*
CCc1ccccc1NC(=S)NCC1CCN(c2ccc(OC)cc2)C1 (centres undefined)	-20%	?	-8%	-12	?	21µM*

Screens deposited in PubChem by National Center for Advancing Translational Sciences (NCATS).
